Data on 28 molecules can be found in PubChem BioAssay (NCATS).

The nature of this assay: qHTS profiling of the MIPE4 collection as inhibitors of Plasmodium falciparum (DD2) proliferation (Rep 2) (AID 743346). Particulars: P. falciparum Dd2 in erythrocytes, SYBR Green DNA, 72 h; at 28.5 µM unless noted. Summed up: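 Erythrocytes infected with P. falciparum (0.3% parasitemia, 2.5% hematocrit) incubated with compounds 72 h at 37 C, 5% CO2. Lysis with saponin/Triton buffer containing SYBR Green I, overnight at room temperature in the dark; DNA fluorescence (485/535 nm) normalised to 0.29 uM artemisinin and DMSO.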
In general terms: In qHTS, concentration-response curves come from the screen itself.
For `O=C(NCCCNc1nc(Nc2cccc(NC(=O)N3CCCC3)c2)ncc1I)c1cccs1`, the parasite growth, % of control (lower = inhibition) came out at 28.1%.

For the molecule `CCOc1ccccc1OCCNC(C)Cc1ccc(OC)c(S(N)(=O)=O)c1` (stereo not drawn), the parasite growth, % of control (lower = inhibition) was 54.9%.

On to `NC(=O)c1c(OCc2c(F)cc(Br)cc2F)nsc1NC(=O)NCCCCN1CCCC1`, for which the parasite growth, % of control (lower = inhibition) amounted to 42.1%.

Take `COc1cc(=C2C=c3ccccc3=N2)[nH]c1=Cc1[nH]c(C)cc1C`: the parasite growth, % of control (lower = inhibition) was determined as 15.9%.

Turning to `COc1ccc(C(=O)CC2(O)C(=O)Nc3c(Cl)ccc(Cl)c32)cc1` (stereo not drawn), the parasite growth, % of control (lower = inhibition) amounted to 75.9%.

With `COc1ccc(CC2c3cc(OC)c(OC)cc3CC[N+]2(C)CCC(=O)OCCCCCOC(=O)CC[N+]2(C)CCc3cc(OC)c(OC)cc3C2Cc2ccc(OC)c(OC)c2)cc1OC` (stereo not drawn), the parasite growth, % of control (lower = inhibition) stood at 58.2% [at 5.51 µM].

`CC(C)(O)CCc1ccc(OCc2cc(-c3cccc(OC(F)F)c3)c3ncccc3c2)cc1`: the parasite growth, % of control (lower = inhibition) worked out at 102%.

With `COc1cc(OC2CCN(C)CC2)ccc1Nc1ncc2c(n1)n(C1CCCC1)c(=O)n2C`, the parasite growth, % of control (lower = inhibition) worked out at 18.2%.

`O=C(NCCS(=O)(=O)c1ccc(C(F)(F)F)cn1)c1ccc(Cl)cc1`: the parasite growth, % of control (lower = inhibition) was found to be 82.3%.

For the molecule `CC[C@@]1(O)C(=O)OCc2c1cc1n(c2=O)Cc2cc3cc(O)ccc3nc2-1`, the parasite growth, % of control (lower = inhibition) was determined as 16.8%.

With `COc1cccc(Nc2c(C(N)=O)cnc3c(C)cc(S(=O)(=O)c4cccc(C(=O)N(C)C)c4)cc23)c1`, the parasite growth, % of control (lower = inhibition) is 40% [at 9.64 µM].

As to `CC(C)c1cc(-c2n[nH]c(=O)n2-c2ccc3c(ccn3C)c2)c(O)cc1O`, the parasite growth, % of control (lower = inhibition) worked out at 8.97%.

Take `Cc1cc(CN2CCN(c3c(Br)cnc4nc(-c5ccc(N6CCN(C)CC6)cc5)[nH]c34)CC2)no1`: the parasite growth, % of control (lower = inhibition) came out at 25.8%.

On to `c1ccc2c(CCNc3ccc(Nc4ccncc4)cc3)c[nH]c2c1`, for which the parasite growth, % of control (lower = inhibition) worked out at 6.39%.

With `CN1CCN(Cc2ccc(NC(=O)Nc3ccc(Oc4cc(NC(=O)C5CC5)ncn4)cc3)cc2C(F)(F)F)CC1`, the parasite growth, % of control (lower = inhibition) is 14.2%.

For `CCN(CC)CCCCNc1ncc2cc(-c3cc(OC)cc(OC)c3)c(NC(=O)NC(C)(C)C)nc2n1`, the parasite growth, % of control (lower = inhibition) was 8%.

As for `C[C@@H]1COC(Nc2ccc3ncnc(Nc4ccc(OCc5nccs5)c(Cl)c4)c3c2)=N1`, the parasite growth, % of control (lower = inhibition) worked out at 27.7%.

Regarding `CC[C@H]1CN2CCc3cc(OC)c(OC)cc3[C@H]2C[C@@H]1C[C@@H]1NCCc2cc(OC)c(OC)cc21`, the parasite growth, % of control (lower = inhibition) was determined as 7.29%.

As for `C1=CCOCc2cc(ccc2OCCN2CCCC2)Nc2nccc(n2)-c2cccc(c2)OCC1`, the parasite growth, % of control (lower = inhibition) turned out to be 15.5%.

Turning to `Clc1cccc(-c2nnnn2Cc2cccnc2)c1Cl`, the parasite growth, % of control (lower = inhibition) is 84.8%.

As to `Cc1ccc(C(N)=O)cc1Nc1nccc(-c2cn(C(C)C)c3cnccc23)n1`, the parasite growth, % of control (lower = inhibition) was 7.77%.

Turning to `C1Cc2[nH]nc(-c3nn[nH]n3)c2C1`, the parasite growth, % of control (lower = inhibition) stood at 178%.

In the case of `CC(=O)Nc1nc(C)c(-c2ccc(Cl)c(S(=O)(=O)NCCO)c2)s1`, the parasite growth, % of control (lower = inhibition) was found to be 10%.

As for `O=C(C=Cc1cccnc1)NCCCCC1CCN(C(=O)c2ccccc2)CC1`, the parasite growth, % of control (lower = inhibition) worked out at 51%.

On to `O=C(Nc1cn[nH]c1-c1nc2ccc(CN3CCOCC3)cc2[nH]1)NC1CC1`, for which the parasite growth, % of control (lower = inhibition) worked out at 8.07%.

Take `Cc1nc2ccc(CN(C)c3ccc(C(=O)N[C@@H](CCC(=O)O)C(=O)O)s3)cc2c(=O)[nH]1`: the parasite growth, % of control (lower = inhibition) is 54.1%.

`O=C(Nc1ncc(-c2cc(C(F)F)nn2-c2c(Cl)cccc2Cl)s1)C1CC1`: the parasite growth, % of control (lower = inhibition) amounted to 31.4%.

On to `Cc1ccc2nc(NC(=O)CSc3nc4c(c(=O)n3-c3ccccc3)SCC4)sc2c1`, for which the parasite growth, % of control (lower = inhibition) worked out at 72.4%.
